# Measurements as given in the supplement of paper PMC13380429.
# A number with no mark means an inactive call.
# System: Vero E6 infected with SARS-CoV-2
# Assay: inhibition of SARS-CoV-2 cytopathic effect; higher = more antiviral protection, active = above 15
# Details: 48 h
SMILES,inhibition of SARS-CoV-2 cytopathic effect (1 nM) [%],inhibition of SARS-CoV-2 cytopathic effect (8.33 nM) [%],inhibition of SARS-CoV-2 cytopathic effect (100 nM) [%],inhibition of SARS-CoV-2 cytopathic effect (833.33 nM) [%],inhibition of SARS-CoV-2 cytopathic effect (10000 nM)
CCOC(=O)c1c(C)[nH]c2ccc3c(c12)CN1CCc2cc(OC)ccc2C1O3 (stereo not given),3.34,2.9,2.29,3.53,24.1% (active)
O=C1NC(=O)C(c2ccccc2[N+](=O)[O-])=C1Nc1ccc(O)c(Cl)c1,-2.14,-1.36,-2.09,1.29,6.31%
C[C@@H]1CN(Cc2ncccn2)C[C@H]1c1nc2c(cnn2C2CCOCC2)c(=O)[nH]1,-1.78,1.47,-0.33,1.24,-2.82%
CCC(C/C=C/c1ccccc1)(c1ccccc1)N(C)CC1CC1 (stereo not given) [igmesine],-0.08,0.01,-2.22,-1.63,6.93%
CCn1cc(-c2cccc(C(F)(F)F)c2)c2sc(C(=N)NC3CCS(=O)(=O)CC3)cc2c1=O,1.59,3.81,1.38,0.93,-7.19%
Cc1ccc(Nc2c(F)cccc2Cl)c(CC(=O)O)c1 [lumiracoxib],-0.15,-0.84,-0.33,0.6,-0.38%
CC[C@H]1OC(=O)[C@@](C)(F)C(=O)[C@H](C)[C@@H](O[C@@H]2O[C@H](C)C[C@H](N(C)C)[C@H]2O)[C@](C)(OC)C[C@@H](C)C(=O)[C@H](C)[C@H]2N(CCCCn3cc(-c4cccc(N)c4)nn3)C(=O)O[C@]12C [solithromycin],0.98,0.59,0.05,-0.9,-4.38%
